The source of these data is ChEMBL document CHEMBL1961873, “Compounds: GSK PKIS; Assays: Nanosyn kinase panel” (2012).

Assay [1] deals with Protein kinase C gamma type (Homo sapiens) (UniProt P05129). Conditions: at 1 µM.
The target of assay [2] is T1, Protein kinase C iota type (Homo sapiens) (UniProt P41743).
T1 sequence (whole entry): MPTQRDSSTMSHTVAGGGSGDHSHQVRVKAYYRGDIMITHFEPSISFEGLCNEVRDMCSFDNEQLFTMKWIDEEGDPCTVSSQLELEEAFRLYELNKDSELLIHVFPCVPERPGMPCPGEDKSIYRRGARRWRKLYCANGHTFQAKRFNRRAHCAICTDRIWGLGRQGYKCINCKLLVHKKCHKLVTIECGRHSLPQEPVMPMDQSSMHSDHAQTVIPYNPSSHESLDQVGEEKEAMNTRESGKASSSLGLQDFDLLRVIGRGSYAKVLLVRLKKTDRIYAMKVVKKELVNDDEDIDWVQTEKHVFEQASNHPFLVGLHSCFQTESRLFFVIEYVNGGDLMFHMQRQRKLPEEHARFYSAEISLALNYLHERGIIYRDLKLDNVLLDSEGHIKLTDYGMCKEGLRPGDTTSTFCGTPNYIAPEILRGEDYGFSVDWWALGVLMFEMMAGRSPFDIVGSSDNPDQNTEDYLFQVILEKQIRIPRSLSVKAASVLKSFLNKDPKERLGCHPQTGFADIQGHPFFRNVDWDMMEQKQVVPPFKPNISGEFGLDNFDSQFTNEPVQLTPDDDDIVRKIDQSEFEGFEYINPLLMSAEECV
Particulars: at 0.1 µM.

For assay [3], the target named is T1, Protein kinase C iota type (Homo sapiens). Particulars: at 1 µM.
Assay [4] addresses Protein kinase C theta type (Homo sapiens) (UniProt Q04759). Conditions: at 0.1 µM.
Assay [5] shares this target. Conditions: at 1 µM.
The target of assay [6] is Protein kinase C beta type (Homo sapiens) (UniProt P05771). Particulars: at 0.1 µM.
Chain of Protein kinase C beta type (Homo sapiens) (P05771 2-671 limits assumed): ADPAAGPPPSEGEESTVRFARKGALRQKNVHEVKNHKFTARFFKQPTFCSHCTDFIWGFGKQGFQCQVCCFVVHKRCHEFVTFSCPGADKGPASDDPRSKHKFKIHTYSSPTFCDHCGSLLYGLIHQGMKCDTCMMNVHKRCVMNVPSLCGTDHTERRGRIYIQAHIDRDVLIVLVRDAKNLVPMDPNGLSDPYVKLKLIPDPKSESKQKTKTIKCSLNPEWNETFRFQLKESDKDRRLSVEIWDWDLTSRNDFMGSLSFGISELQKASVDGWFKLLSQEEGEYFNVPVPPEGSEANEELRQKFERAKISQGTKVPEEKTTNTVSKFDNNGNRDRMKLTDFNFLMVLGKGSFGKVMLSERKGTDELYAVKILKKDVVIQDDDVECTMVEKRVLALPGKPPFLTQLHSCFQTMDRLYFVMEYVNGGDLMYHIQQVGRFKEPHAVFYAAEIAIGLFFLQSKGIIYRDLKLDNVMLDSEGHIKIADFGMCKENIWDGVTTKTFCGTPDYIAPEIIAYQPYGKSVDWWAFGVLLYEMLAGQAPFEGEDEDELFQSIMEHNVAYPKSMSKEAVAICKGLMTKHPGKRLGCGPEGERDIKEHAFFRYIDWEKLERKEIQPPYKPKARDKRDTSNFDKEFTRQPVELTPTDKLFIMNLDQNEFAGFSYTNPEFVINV
Assay [7] shares this target. Particulars: at 1 µM.
For assay [8], the target named is T2, Serine/threonine-protein kinase D1 (Homo sapiens) (UniProt Q15139).
T2 sequence (whole entry): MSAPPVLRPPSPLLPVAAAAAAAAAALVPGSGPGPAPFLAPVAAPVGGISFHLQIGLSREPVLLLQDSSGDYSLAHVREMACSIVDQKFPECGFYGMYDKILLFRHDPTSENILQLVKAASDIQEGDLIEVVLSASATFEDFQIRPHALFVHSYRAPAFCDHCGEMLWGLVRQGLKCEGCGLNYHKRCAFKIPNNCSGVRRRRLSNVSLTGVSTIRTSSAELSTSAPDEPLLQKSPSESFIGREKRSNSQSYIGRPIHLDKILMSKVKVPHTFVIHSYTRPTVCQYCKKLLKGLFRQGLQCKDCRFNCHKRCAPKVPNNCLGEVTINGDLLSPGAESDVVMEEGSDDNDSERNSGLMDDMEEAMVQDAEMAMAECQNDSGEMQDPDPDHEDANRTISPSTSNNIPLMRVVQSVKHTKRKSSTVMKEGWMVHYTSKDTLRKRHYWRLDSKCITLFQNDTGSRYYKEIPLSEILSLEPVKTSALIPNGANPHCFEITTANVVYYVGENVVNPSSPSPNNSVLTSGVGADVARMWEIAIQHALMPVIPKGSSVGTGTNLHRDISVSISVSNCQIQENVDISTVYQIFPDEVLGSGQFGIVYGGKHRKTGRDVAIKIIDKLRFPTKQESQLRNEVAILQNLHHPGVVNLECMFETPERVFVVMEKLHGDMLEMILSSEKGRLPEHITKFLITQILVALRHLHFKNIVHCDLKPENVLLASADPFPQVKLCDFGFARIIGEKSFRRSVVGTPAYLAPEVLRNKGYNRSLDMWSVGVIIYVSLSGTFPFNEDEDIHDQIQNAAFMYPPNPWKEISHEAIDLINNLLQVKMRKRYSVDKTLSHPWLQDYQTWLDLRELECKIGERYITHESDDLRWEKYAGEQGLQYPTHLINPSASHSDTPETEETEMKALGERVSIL
Particulars: at 0.1 µM.

Assay [9] has as its target T2, Serine/threonine-protein kinase D1 (Homo sapiens). Conditions: at 1 µM.
Assay [10] deals with T3, Serine/threonine-protein kinase D2 (Homo sapiens) (UniProt Q9BZL6).
T3 sequence (whole entry): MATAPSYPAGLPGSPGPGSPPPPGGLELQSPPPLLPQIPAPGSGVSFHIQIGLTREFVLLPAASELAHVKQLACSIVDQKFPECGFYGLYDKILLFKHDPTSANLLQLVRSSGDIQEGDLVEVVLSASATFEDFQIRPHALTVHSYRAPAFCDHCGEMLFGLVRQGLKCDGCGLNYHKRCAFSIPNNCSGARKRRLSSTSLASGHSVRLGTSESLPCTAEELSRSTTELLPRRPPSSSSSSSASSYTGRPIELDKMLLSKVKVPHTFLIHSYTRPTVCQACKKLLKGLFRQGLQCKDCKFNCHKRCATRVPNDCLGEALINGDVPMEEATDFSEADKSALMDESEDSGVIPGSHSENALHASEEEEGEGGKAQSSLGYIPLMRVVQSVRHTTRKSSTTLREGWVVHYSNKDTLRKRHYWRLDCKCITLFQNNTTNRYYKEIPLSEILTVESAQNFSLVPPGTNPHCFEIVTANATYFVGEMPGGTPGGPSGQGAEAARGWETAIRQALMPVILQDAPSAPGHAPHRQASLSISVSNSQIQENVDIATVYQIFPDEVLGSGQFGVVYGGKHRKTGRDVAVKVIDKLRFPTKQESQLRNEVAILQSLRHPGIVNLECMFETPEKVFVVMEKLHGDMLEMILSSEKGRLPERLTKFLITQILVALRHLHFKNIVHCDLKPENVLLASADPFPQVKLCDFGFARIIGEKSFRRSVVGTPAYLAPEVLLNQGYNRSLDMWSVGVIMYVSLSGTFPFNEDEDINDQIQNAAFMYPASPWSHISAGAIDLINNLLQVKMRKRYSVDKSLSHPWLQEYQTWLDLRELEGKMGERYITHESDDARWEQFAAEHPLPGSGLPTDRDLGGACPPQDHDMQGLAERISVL
Conditions: at 0.1 µM.

Assay [11] deals with T3, Serine/threonine-protein kinase D2 (Homo sapiens). Particulars: at 1 µM.
For assay [12], the target named is T4, Serine/threonine-protein kinase D3 (Homo sapiens) (UniProt O94806).
T4 sequence (whole entry): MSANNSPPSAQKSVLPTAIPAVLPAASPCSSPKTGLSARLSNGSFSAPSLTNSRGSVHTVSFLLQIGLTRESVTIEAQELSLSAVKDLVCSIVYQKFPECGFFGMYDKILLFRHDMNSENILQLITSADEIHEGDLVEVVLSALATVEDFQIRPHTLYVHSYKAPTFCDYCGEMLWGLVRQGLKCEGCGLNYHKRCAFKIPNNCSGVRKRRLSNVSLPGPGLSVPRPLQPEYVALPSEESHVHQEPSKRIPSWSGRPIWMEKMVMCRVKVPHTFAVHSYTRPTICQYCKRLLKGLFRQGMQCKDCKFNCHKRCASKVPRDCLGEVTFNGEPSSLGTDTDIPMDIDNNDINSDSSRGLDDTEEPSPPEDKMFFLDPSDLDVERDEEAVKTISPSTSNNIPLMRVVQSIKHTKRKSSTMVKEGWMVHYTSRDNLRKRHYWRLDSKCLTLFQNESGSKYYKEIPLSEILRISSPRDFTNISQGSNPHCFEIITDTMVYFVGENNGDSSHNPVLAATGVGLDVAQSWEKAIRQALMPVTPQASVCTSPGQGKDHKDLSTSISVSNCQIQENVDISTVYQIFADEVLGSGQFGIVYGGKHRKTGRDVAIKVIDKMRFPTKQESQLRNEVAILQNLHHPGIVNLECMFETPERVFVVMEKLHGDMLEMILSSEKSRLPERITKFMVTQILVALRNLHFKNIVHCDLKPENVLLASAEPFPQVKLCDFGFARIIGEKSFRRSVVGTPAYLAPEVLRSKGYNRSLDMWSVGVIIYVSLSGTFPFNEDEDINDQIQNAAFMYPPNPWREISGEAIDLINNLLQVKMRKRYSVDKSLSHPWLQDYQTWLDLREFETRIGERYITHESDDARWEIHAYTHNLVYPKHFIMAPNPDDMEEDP
Particulars: at 0.1 µM.

Assay [13] deals with T4, Serine/threonine-protein kinase D3 (Homo sapiens). Conditions: at 1 µM.
Assay [14] deals with T5, cGMP-dependent protein kinase 1 (Homo sapiens) (UniProt Q13976).
T5 sequence (whole entry): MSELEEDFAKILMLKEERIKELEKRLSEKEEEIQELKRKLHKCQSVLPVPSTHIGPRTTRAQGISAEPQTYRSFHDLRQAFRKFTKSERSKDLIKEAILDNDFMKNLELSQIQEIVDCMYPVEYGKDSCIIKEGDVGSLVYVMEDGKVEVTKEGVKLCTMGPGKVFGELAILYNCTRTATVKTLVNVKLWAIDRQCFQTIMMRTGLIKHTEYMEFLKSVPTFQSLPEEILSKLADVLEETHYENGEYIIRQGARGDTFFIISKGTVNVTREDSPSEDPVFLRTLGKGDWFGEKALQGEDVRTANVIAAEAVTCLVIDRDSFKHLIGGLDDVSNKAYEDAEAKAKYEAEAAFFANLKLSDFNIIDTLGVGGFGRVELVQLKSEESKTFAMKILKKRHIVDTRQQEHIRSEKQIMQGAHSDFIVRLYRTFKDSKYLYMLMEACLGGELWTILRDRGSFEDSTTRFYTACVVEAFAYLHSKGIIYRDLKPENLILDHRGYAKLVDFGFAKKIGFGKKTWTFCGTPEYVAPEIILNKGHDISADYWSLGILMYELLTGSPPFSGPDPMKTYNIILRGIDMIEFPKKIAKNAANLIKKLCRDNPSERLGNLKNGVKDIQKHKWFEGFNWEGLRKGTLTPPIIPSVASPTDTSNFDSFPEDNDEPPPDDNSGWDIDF
Particulars: at 0.1 µM.

Assay [15] deals with T5, cGMP-dependent protein kinase 1 (Homo sapiens). Conditions: at 1 µM.
Assay [16] has as its target T6, cGMP-dependent protein kinase 2 (Homo sapiens) (UniProt Q13237).
T6 sequence (whole entry): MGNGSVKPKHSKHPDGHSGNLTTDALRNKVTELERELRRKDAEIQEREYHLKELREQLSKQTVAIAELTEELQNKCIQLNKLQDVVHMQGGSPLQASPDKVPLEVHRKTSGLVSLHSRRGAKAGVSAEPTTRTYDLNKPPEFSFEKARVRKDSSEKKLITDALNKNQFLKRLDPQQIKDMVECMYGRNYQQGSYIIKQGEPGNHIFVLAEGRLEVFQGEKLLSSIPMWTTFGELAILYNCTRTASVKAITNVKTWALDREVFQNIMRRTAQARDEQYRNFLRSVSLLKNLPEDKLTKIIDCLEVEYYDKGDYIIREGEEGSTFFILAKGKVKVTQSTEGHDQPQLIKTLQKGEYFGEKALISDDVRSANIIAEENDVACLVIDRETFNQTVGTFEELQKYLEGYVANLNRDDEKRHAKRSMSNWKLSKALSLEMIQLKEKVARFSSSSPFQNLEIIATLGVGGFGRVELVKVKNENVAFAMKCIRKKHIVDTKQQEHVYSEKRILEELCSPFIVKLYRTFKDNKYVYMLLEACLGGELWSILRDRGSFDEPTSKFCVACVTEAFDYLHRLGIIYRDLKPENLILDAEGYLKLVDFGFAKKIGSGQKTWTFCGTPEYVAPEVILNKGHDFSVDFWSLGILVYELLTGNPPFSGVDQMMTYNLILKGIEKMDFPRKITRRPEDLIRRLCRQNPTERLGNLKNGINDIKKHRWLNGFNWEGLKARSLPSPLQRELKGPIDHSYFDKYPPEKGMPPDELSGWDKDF
Conditions: at 0.1 µM.

Assay [17] has as its target T6, cGMP-dependent protein kinase 2 (Homo sapiens). Particulars: at 1 µM.
Assay [18] has as its target T7, cAMP-dependent protein kinase catalytic subunit PRKX (Homo sapiens) (UniProt P51817).
T7 sequence (whole entry): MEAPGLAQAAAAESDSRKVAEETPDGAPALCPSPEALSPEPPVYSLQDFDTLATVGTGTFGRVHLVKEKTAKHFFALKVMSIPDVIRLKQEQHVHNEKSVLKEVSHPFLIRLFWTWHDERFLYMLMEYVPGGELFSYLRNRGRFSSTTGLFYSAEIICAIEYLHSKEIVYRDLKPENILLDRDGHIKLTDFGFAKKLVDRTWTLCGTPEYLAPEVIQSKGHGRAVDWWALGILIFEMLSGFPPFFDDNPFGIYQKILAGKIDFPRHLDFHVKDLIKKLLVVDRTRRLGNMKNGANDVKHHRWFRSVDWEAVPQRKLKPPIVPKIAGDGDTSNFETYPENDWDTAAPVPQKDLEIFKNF
Conditions: at 0.1 µM.

The target of assay [19] is T7, cAMP-dependent protein kinase catalytic subunit PRKX (Homo sapiens). Particulars: at 1 µM.
Assay [20] addresses Rho-associated protein kinase 1 (Homo sapiens) (UniProt Q13464). Conditions: at 0.1 µM.

Chain of Protein kinase C theta type (Homo sapiens) (Q04759 whole entry, looked up): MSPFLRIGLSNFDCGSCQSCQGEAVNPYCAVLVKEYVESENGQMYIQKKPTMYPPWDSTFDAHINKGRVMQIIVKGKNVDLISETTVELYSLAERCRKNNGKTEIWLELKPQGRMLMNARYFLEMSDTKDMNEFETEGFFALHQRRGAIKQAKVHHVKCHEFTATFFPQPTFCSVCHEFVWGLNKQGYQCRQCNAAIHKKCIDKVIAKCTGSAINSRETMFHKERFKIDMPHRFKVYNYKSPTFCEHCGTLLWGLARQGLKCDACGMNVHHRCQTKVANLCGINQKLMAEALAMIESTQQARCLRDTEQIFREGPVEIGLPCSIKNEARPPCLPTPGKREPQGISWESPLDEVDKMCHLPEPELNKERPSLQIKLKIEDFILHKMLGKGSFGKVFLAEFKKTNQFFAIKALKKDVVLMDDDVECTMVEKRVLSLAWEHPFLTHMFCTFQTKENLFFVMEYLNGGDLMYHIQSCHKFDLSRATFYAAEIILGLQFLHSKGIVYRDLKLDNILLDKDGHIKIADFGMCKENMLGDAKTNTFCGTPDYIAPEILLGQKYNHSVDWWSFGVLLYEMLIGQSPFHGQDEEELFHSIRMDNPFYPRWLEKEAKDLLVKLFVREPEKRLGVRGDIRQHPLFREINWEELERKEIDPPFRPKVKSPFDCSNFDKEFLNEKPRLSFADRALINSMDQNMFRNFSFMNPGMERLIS
Chain of Rho-associated protein kinase 1 (Homo sapiens) (Q13464 2-1354 limits assumed): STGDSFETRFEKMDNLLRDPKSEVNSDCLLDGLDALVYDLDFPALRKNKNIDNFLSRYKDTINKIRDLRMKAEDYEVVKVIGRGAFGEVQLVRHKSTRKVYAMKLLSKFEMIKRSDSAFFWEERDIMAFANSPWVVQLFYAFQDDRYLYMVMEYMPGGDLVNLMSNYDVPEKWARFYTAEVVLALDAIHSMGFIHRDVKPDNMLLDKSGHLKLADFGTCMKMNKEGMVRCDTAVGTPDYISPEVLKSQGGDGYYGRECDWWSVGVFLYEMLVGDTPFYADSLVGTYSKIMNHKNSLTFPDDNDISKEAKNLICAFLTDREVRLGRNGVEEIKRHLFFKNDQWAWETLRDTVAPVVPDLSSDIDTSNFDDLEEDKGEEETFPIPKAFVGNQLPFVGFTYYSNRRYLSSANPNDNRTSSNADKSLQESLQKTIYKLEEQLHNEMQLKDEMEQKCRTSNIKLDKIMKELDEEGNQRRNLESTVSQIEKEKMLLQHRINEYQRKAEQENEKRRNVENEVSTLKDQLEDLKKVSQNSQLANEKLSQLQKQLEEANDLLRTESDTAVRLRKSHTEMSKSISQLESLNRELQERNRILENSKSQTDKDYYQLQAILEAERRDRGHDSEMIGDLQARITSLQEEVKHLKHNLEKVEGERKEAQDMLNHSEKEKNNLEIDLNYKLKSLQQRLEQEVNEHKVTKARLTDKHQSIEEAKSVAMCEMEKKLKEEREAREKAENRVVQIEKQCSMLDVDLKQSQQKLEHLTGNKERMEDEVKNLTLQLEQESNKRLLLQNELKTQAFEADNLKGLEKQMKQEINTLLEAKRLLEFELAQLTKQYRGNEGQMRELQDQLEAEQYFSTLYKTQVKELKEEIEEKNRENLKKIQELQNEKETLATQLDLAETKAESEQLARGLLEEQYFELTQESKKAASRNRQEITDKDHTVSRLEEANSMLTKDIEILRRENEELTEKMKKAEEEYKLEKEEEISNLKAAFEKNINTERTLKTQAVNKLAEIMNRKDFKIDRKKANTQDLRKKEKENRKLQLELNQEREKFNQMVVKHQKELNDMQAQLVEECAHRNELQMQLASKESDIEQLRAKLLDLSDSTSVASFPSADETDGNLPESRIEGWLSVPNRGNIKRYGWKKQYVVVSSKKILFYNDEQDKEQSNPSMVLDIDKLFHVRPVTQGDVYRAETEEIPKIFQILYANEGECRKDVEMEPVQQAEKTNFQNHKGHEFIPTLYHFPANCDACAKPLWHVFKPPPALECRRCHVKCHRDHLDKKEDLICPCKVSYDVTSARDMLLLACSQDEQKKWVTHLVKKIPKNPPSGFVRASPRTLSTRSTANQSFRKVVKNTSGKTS

Broadly, the inhibition is the change of the read-out against control, counted positive when it falls. Take `NC(=O)c1cc(-c2ccc(F)cc2)cc(-c2ccncc2)c1N`: the inhibition amounted to 5.15% in [1]; 0.73% in [2]; 0.87% in assay [3]; 1.84% in assay [4]; 3.65% in assay [5]; 1.46% in assay [6]. Also, the inhibition in assay [7] was found to be 1.35%; in assay [8], 4.65%; in [9] it was 3.31%; in assay [10] it was 3.51%; in assay [11], 4.06%; in assay [12], 3.88%. The inhibition in assay [13] amounted to 2.86%; in assay [14], 1.49%; in assay [15], 5.83%; in [16], 1.73%; in assay [17] it was 2.74%; in assay [18], 1.1%. Also, the inhibition is 3.07% in assay [19] and -0.55% in assay [20].

`Cc1nnc(-c2ccc(C)c(-c3ccc(C(=O)NCc4ccc(Cl)cc4)cc3)c2)o1`: the inhibition in [1] worked out at 3.88%; in assay [2], 2.2%; in [3], 0.35%; in assay [4], 1.83%; in assay [5], 3.97%; in [6] it was 1.36%. Also, the inhibition was 3.21% in [7]; 1% in assay [8]; 0.36% in assay [9]; 0.28% in assay [10]; -0.8% in [11]; 2.09% in assay [12]. The inhibition in assay [13] was -0.1%; in [14], 2.07%; in [15], 5.32%; in assay [16] it was 3.25%; in assay [17], 3.86%; in assay [18], 2.66%. The figures for the inhibition in assay [19] and in [20] were 5.13% and 1.51%, respectively.
